Results: ChEMBL document CHEMBL1961873, “Compounds: GSK PKIS; Assays: Nanosyn kinase panel” (2012)
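Also: values are mean inhibition of p70S6K1, measured as part of the GSK PKIS panel.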

Each compound was assayed against Ribosomal protein S6 kinase beta-1 (Homo sapiens) (UniProt P23443). Settings: at 1 µM.
Ribosomal protein S6 kinase beta-1 (Homo sapiens), sequence (P23443 whole entry, looked up): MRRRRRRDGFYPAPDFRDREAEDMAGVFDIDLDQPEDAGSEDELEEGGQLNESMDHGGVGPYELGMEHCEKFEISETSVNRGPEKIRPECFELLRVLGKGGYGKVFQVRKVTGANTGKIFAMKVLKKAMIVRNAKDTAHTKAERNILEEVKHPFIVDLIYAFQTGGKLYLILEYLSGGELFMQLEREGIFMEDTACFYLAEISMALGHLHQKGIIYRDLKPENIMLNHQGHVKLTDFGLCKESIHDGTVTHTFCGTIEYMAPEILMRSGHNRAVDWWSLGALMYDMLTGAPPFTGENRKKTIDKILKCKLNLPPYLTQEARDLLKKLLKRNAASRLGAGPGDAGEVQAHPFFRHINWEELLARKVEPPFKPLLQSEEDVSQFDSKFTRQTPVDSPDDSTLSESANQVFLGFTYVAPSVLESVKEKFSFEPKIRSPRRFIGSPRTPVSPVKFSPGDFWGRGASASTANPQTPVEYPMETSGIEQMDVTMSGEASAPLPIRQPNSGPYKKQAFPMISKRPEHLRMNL
For `CN(C)CCCn1c(-c2nonc2N)nc2cnccc21`, the inhibition was 13.2%. Work on `CN(c1ccc(NC(=O)Nc2ccc(OC(F)(F)F)cc2)cc1)c1ccnc(Nc2cccc(S(N)(=O)=O)c2)n1` yielded an inhibition of 1.95%. For `O=C(Nc1ccc(Oc2ccc3[nH]c(NC(=O)c4ccco4)nc3c2)cc1)Nc1cc(C(F)(F)F)ccc1F`, the inhibition was 58.4%. `c1ccc(Cc2nc3ccc(Nc4ncnc5ccccc45)cc3[nH]2)cc1` showed an inhibition of 2.79%. For `C[C@@H](Oc1cc(-n2cnc3ccc(OCC4CCN(C)CC4)cc32)sc1C(N)=O)c1ccccc1C(F)(F)F`, the inhibition was 5.55%. `Nc1nccc(-c2c(-c3ccc(F)cc3)nn3cc(C(F)(F)F)ccc23)n1` was tested, and the inhibition was -3%. For `NC(=O)c1cccc(Nc2nccc(Nc3cccc(F)c3)n2)c1`, the inhibition was 1.99%. `Nc1nccc(C#Cc2cncnc2Nc2ccc(OCc3cccc(F)c3)c(Cl)c2)n1` showed an inhibition of 1.35%. In the case of `NC(=O)c1sc(-n2cnc3ccccc32)cc1OCc1ccccc1Br`, the inhibition is reported as 4.06%. `CN(C)c1cc2c(Nc3ccc4c(cnn4Cc4ccccc4)c3)ncnc2cn1` gave an inhibition of 3.88%. Compound `NS(=O)(=O)c1ccc(-c2cc3ccncc3cc2OCc2ccccc2)cc1` has an inhibition of 2.04%. `Nc1ccc(C#Cc2cncnc2Nc2ccc(OCc3cccc(F)c3)c(Cl)c2)cc1` showed an inhibition of 0.85%. `FC(F)(F)c1ccc(-c2nn3ncccc3c2-c2ccnc(Nc3ccc4c(c3)OCCO4)n2)cc1` showed an inhibition of 2.06%. `Cc1cc(-c2ccccn2)cc(C)c1/C=C/c1cncc(-c2nn[nH]n2)c1` was tested, and the inhibition was 1.44%. Work on `CCn1c(-c2nonc2N)nc2c(C#CC(C)(C)O)nc(OCCNC)cc21` yielded an inhibition of 10.1%. `Oc1cccc(-c2nc(-c3ccccc3)[nH]c2-c2ccncc2)c1` was tested, and the inhibition was 6.44%. For `C[C@@H](Oc1cc(-n2cnc3ccc(OC[C@@H](O)CO)cc32)sc1C(N)=O)c1ccccc1Cl`, the inhibition was 1.5%. For `OCc1ccc(-c2nc(-c3ccccn3)c(-c3ccc4c(c3)OCO4)[nH]2)cc1`, the inhibition was 3.2%. For `Cc1ccc(NC(=O)CC2CC2)cc1-c1ccc(C(=O)NCC2CC2)cc1`, the inhibition was 2.46%. Compound `COc1ccc(-c2nn3ncccc3c2-c2ccnc(Nc3cccc(C(F)(F)F)c3)n2)cc1` has an inhibition of 0.85%. In the case of `Cc1ccc2c(c1)/C(=N/Nc1ccc(S(N)(=O)=O)cc1)C(=O)N2`, the inhibition is reported as 2.59%. `COc1cc(/C=N/Nc2ncnc3c2cnn3C(C)C)ccc1O` gave an inhibition of 2.21%. `NS(=O)(=O)c1ccc(NC=C2C(=O)Nc3ccc4ncsc4c32)cc1` was tested, and the inhibition was 25.6%. For `COc1cc(Nc2nccc(-c3cnn4ncccc34)n2)cc(OC)c1`, the inhibition was 6.59%. Work on `CCS(=O)(=O)c1ccc(OC)c(Nc2nccc(N(C)c3ccc4c(C)n[nH]c4c3)n2)c1` yielded an inhibition of 1.3%. `Cc1ccc(Nc2ccnc(Nc3cccc(C(N)=O)c3)n2)cc1O` showed an inhibition of 6.47%. With `CS(=O)(=O)Nc1cccc(-c2ccc3c(NC(=O)C4CC4)n[nH]c3c2)c1` the inhibition was 1.9%. For `NS(=O)(=O)c1ccc(Nc2cc(-c3cccc(O)c3)n[nH]2)cc1`, the inhibition was 2.83%. Work on `COC(=O)c1cncc(/C=C/c2c(C)cc(O)cc2C)c1` yielded an inhibition of 1.04%. Work on `COc1cc2ncnc(Nc3ccc(C)c(O)c3)c2cc1OC` yielded an inhibition of 2.36%. `COC(=O)Nc1nc2cc(Oc3ccc(NC(=O)Nc4cccc(Br)c4)cc3)ccc2[nH]1` gave an inhibition of 3.21%. `[O-][S+]1CCN(Cc2ccc(-c3ccc4ncnc(Nc5ccc(OCc6ccccc6)c(Cl)c5)c4c3)o2)CC1` showed an inhibition of -0.16%. `COc1cc2ncn(-c3cc(OCc4ccccc4S(C)(=O)=O)c(C#N)s3)c2cc1OC` showed an inhibition of 5.33%.
